From PubChem BioAssay (NCI)
This is part of a sample that, as a whole, favours compounds with a hit. Of some 83,000 tested, about 20% had one in any assay.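 Values shown are percent growth following 48 h exposure of cells in 96-well plates to a single concentration of compound; below 10 was considered active.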 A number with no mark means an inactive call. Calls of active or inactive are those of the source.

What follows are molecules tested on HL-60(TB) leukemia (assay: NCI-60 one-dose screen, 48 h (100 = growth as untreated, 0 = no growth, -100 = all killed)). Conditions: 10 µM unless noted.

SMILES | growth
O=C(Nc1ccc(Cl)c([N+](=O)[O-])c1)Nc1nc2ccccc2s1 | 91.3%
COc1ccc(Cc2nnc(Nc3nc4ccccc4s3)s2)cc1 | -32.7% (active)
CC[C@]1(O)C[C@H]2CN(CCc3c([nH]c4ccccc34)[C@@](C(=O)OC)(c3cc4c(cc3OC)N(C=O)[C@H]3[C@@](O)(C(=O)OC)[C@H](OC(C)=O)[C@]5(CC)C=CCN6CC[C@]43[C@@H]65)C2)C1 | -25.1% (active)
CCN(CC)CCCC(C)Nc1ccc2ccc(Cl)cc2n1 (stereo not given) | 101%
Cl.Fc1c[c-]c(-c2ccccn2)c(F)c1.[Pt].c1ccc([PH+](c2ccccc2)c2ccccc2[PH+](c2ccccc2)c2ccccc2)cc1 | -24.7% (active)
COc1cc(OC)c(C(=O)/C=C/c2ccc(C#N)cc2)c(OC)c1 | -7.85% (active)
O=C1C2CC=CCC2C(=O)N1CNc1ccc(Cl)cc1 (stereo not given) | 52.9%
O=C(Nc1cccc(Cl)c1)Nc1ncc(CCNc2ncnc3ccsc23)s1 | 8.72% (active)
COC(=O)C1(C)COP(=O)(NC23CC4CC(CC(C4)C2)C3)OC1 (stereo not given) | 119%
Cc1ccc(Nc2cc(=S)nc(N)[nH]2)cc1C | 92.6%
Cc1cc(C)c(-c2cc(O)c(-c3c(C)cc(C)cc3C)cc2O)c(C)c1 | -24.4% (active)
CN(C)Cc1c(-c2ccccc2)[nH]c2ccccc12 | 92.9%
O=C1C2CC3C(CC2C(=O)[N]1[Sn]([c]1ccccc1)([c]1ccccc1)[c]1ccccc1)C1(Cl)C(Cl)=C(Cl)C3(Cl)C1(Cl)Cl (stereo not given) | -58% (active)
C[C@@H]1CC2C3C[C@H](F)C4=CC(=O)C=C[C@]4(C)[C@@]3(F)[C@@H](O)C[C@]2(C)[C@@]1(O)C(=O)CO (stereo not given in full) | 99.1%
CCOC(=O)c1c(-c2ccccc2)n2c(=O)cc(C)c3c(O)c(O)cc1c32 | 11.7%
COc1cc(-c2c(C#N)c(-c3cccs3)nc3c2c(-c2ccccc2)nn3-c2ccccc2)ccc1O | 99.3%
CC1CCN(C(=O)CCCl)c2ccccc21 (stereo not given) | 112%
C[C@H]1[C@H](C)CC[C@]2(C(=O)NCC#CCN3CCN(C)CC3)CC[C@]3(C)C(=CC[C@@H]4[C@@]5(C)Cc6c([nH]c7ccccc67)C(C)(C)[C@@H]5CC[C@]43C)[C@H]12 | 63.9%
CCO/C=N/C1=C(C#N)C(c2ccc(Cl)cc2)c2sc3c(F)cccc3c2O1 (stereo not given) | 56.2%
COc1cc(C2=C(c3cn(C)c4ccccc34)COC2=O)cc(OC)c1OC | -1.28% (active)

SMILES | growth
CC(=O)O[C@H]1CC[C@]2(C)[C@H]3CC=C4[C@@H]5CC(C)(C)CC[C@]5(C(=O)NCCNCCNCCN)CC[C@@]4(C)[C@]3(C)CC[C@H]2C1(C)C | -42.8% (active)
COc1cc(/C=C\C(=O)O)ccc1OCc1ccccc1 | 122%
CC(=O)CS(C)(=O)=O | 100%
COc1cccc2nc(Nc3cccc(NC(=O)c4ccc(N5CCN(C)CC5)c(C(F)(F)F)c4)c3)ccc12 | 37.6%
Cn1cc(-c2noc(C(=O)c3cn(C)c4ncc(Br)cc34)n2)c2ccccc21 | 103%
COc1ccccc1CNCCCN1C(=O)c2ccc3c4c(ccc(c24)C1=O)C(=O)N(CCCNCCCCN)C3=O | -42% (active)
CN(C)C(=S)NN=C(c1ccccn1)c1ccccn1 | -27.5% (active)
COCCn1cc(-c2csc(-c3c[nH]c4ccc(F)cc34)n2)c2cccnc21 | 13.9%
N#Cc1c(-c2ccccc2)nc(SCC(O)CN2CCOCC2)nc1N1CCOCC1 (stereo not given) | 72.2%
Cc1cc2nc3[nH]c4ccccc4c3nc2cc1C | 55.2%
C=C(C)[C@@H]1CC[C@]2(C)[C@H](CC=C3[C@@H]4CC(C)(C)CC[C@]4(C=O)CC[C@]32C)[C@@]1(C)CCCN | -3.43% (active)
CCN1CC(CCN2CCOCC2)C(C(c2ccccc2)c2ccccc2)C1=O (stereo not given) | 113%
CCN(CC)CCOc1nc2ccccc2c2c1-c1ccc(OC)cc1C2=O | 9.1% (active)
Cc1cc(C(=C2C=CC(=Nc3ccccc3)C=C2)c2ccc(Nc3ccccc3)cc2)ccc1N | 5.66% (active)
CC1=C(C(=O)OCC2CCN(C(=O)OC(C)(C)C)CC2)[C@H](c2cccc(Br)c2)C2=C(CC(C)(C)CC2=O)N1 | -17.1% (active)
C/C(=N/O)c1ccc(NC(=O)Cn2nc(-c3ccc(Cl)cc3)nc2N)cc1 | 94.7%
COc1ccc(/C=C/c2nc(Nc3ccc(S(=O)(=O)Nc4nc(C)cc(C)n4)cc3)c3ccccc3n2)cc1 | 73.6%
COC(=O)[C@]12CC[C@@H](C(C)=O)[C@@H]1[C@H]1CC[C@@H]3[C@@]4(C)C/C(=C/c5cccnc5)C(=O)C(C)(C)[C@@H]4CC[C@@]3(C)[C@]1(C)CC2 | -2.67% (active)
O=C(CCl)NCCNc1nccc(Nc2ccc(S(=O)(=O)Nc3ccccn3)cc2)n1 | 10.2%
CC(=O)c1c(C)nc2ccccc2c1/C=C/c1ccc(F)cc1 | 95.6%
